sEH inh: inhibitors of human soluble epoxide hydrolase | P34913 | actives 0.34% (n = 91,000) | AID 707 | inhibition, % at 2 µM | recombinant human sEH enzymatic activity assay; in the data active = inhibition above about 80%
Target sequence (P34913 whole entry, looked up): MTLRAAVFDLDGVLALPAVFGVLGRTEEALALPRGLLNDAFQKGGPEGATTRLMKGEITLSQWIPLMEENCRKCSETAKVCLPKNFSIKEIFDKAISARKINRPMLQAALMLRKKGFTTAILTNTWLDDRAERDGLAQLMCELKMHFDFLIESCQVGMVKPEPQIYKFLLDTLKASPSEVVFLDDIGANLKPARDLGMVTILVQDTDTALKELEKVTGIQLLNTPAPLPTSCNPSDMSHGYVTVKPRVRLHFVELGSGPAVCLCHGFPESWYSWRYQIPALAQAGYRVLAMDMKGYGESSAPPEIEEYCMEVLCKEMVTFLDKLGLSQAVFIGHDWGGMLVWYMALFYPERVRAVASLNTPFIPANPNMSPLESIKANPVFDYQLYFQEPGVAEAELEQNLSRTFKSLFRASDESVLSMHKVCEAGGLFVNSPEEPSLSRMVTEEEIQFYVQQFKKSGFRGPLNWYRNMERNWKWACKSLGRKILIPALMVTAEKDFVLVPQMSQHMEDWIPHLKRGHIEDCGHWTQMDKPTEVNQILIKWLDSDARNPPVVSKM
CYP2C9 inhib: inhibitors of human CYP2C9; P11712; CYP2C9 Supersomes, luciferin-H conversion, luminescence; inhibition, % at 5 µM; actives 20% (n = 96,000);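 active = blocking of liver enzyme CYP2C9 beyond about 50% at 5 µM, limit read from the data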
CYP2C19 inh: human CYP2C19 inhibition | P33261 | CYP2C19 Supersomes, luciferin-H EGE luminescence, 30 min | inhibition, % at 5 µM | actives 21% (n = 96,000);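 active = CYP2C19 inhibition above a set limit at 5 µM in the primary screen, cut at about 50% in these data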;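 also: plate controls were negative control wells for no effect and 2.5 mM tranylcypromine positive control for full effect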
CYP2C19 act: cytochrome P450 2C19 (human) activation; recombinant CYP2C19, luciferin-H EGE luminescence; hits give high values; 0 = fully inhibited enzyme, 1 = untreated enzyme; activation factor at 5 µM; 96,000 tested, under 10 active; AID 1025;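 active = activation factor of at least 2 at 5 µM in the primary screen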;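 also: 0 = wells with 2.5 mM tranylcypromine and 1 = vehicle-only wells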
CYP2C9 act: activators of human CYP2C9; P11712; recombinant CYP2C9, luciferin-H conversion, luminescence; hits give high values; factor 1 = untreated enzyme, 0 = blocked; activation factor at 5 µM; actives 1.4% (n = 96,000);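 active = activation factor of 2 or more for CYP2C9 at a 5 µM dose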;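 also: 0 = sulfaphenazole-blocked wells and 1 = vehicle-only wells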
sEH activator: soluble epoxide hydrolase (human) activation | actives 0.04% (n = 91,000) | P34913 | purified human sEH enzymatic activity, activator screen | AID 717 | activation, % at 2 µM; in the data active = activation above about 37%
* hit, by the source's call; x = not tested or not shown. In the library only some 27% were active in any assay of this set; here they are far more common.

SMILES | sEH inh | CYP2C9 inhib | CYP2C19 inh | CYP2C19 act | CYP2C9 act | sEH activator
CC(=O)Nc1nc(C)c(Oc2ccc(Cl)cc2Cl)c(=O)[nH]1 | -9 | -65 | 0 | 1 | 1.7 | 6
COc1ccccc1CN1CCN(C(=O)c2ccncc2)CC1 | -1 | 12 | 87* | 0.1 | 0.9 | 2
Cc1ccccc1N/C=C/C(=C(C#N)C#N)N(C)C | -13 | 34 | 42 | 0.6 | 0.7 | 12
CCN1C(=O)C(C)S/C1=N\S(=O)(=O)c1ccc(Cl)s1 (stereo not drawn) | 15 | -16 | 70* | 0.3 | 1.2 | -14
COc1ccc(N2CSC3=C(C#N)C(c4cccc(OC)c4OC)CC(=O)N3C2)cc1 (stereo not drawn) | -2 | 7 | -3 | 1 | 0.9 | 1
CN(C)S(=O)(=O)N1CCN(C(=O)N2CCOCC2)CC1 | 14 | 3 | -2 | 1 | 1 | -13
COc1ccccc1N(CC(=O)Nc1cc(C)on1)S(=O)(=O)c1ccc(Cl)cc1 | 6 | 98* | 91* | 0.1 | 0 | -7
O=c1ccc(/C=C/c2ccccc2)nn1Cc1ccccc1 | -2 | 64* | 31 | 0.7 | 0.4 | 0
CCOc1ccc2nc(SCC(=O)NCc3ccc4c(c3)OCO4)[nH]c2c1 | 0 | 68* | 24 | 0.8 | 0.3 | 0
O=C(Nc1cnc2sc3c(n2c1=O)CCCC3)c1ccc(F)cc1 | 6 | 16 | 10 | 0.9 | 0.8 | -6
Cc1cc(NC(=O)CCC(=O)N(c2ccccc2)C(C(=O)NC2CCCC2)c2cccs2)no1 (stereo not drawn) | -14 | 70* | 77* | 0.2 | 0.3 | 16
COCC(=O)NC(c1ccccc1)c1ccccc1 | -8 | -4 | -1 | 1 | 1 | 12
COc1ccc(NC(=O)C2CC(=O)OC2(C)C)cc1 (stereo not drawn) | 5 | -11 | 10 | 0.9 | 1.1 | -4
COc1ccc(C(=O)Nc2ccc(Cl)cc2C(=O)NCCO)cc1 | -4 | 32 | -1 | 1 | 0.7 | 4
CCCC(c1nnnn1CCc1ccccc1)N1CCN(C2CCCC2)CC1 (stereo not drawn) | 14 | 6 | 6 | 0.9 | 0.9 | -12
COc1cccc(CNn2c(-c3cccc(C)c3)nc3ccccc3c2=O)c1O | -5 | 44 | 80* | 0.2 | 0.6 | 2
Cn1cnc([N+](=O)[O-])c1Sc1ncccc1N | -2 | 6 | 1 | 1 | 0.9 | 4
CCOc1ccc(NC2=NCC(=O)N2Cc2cccs2)cc1 | 3 | 14 | 6 | 0.9 | 0.9 | -1
COc1ccc(NC(=O)CSc2[nH]c(=O)cc(C)c2C#N)cc1OC | 6 | 33 | 34 | 0.7 | 0.7 | -11
Cc1cccc(NCN2C(=O)c3ccccc3C2=O)c1 | 5 | 12 | 2 | 1 | 0.9 | -6
CCC(C)[C@H](NC(=O)N1CCN(c2cccc(C(F)(F)F)c2)CC1)C(=O)OC (stereo partly drawn) | 20 | -50 | 29 | 0.7 | 1.5 | -20
COc1ccc(-c2cc(-c3ccc(Br)cc3)nc3ncnn23)cc1OC | -2 | 55* | -16 | 1.2 | 0.5 | 4
CCN(CC)S(=O)(=O)c1ccc(Cl)c(C(=O)OC)c1 | -11 | -113 | 33 | 0.7 | 2.1* | 9
N#Cc1nc(-c2ccc(OCc3ccccc3)cc2)oc1NCc1ccco1 | 4 | 32 | 30 | 0.7 | 0.7 | -6
CC(=O)Nc1ccc(S(=O)(=O)NCCSCc2ccco2)cc1 | -8 | 66* | 60* | 0.4 | 0.3 | 4
CNc1nc(C)cc(C)c1S(=O)(=O)c1ccc(Cl)cc1 | -16 | -42 | 66* | 0.3 | 1.4 | 17
CCOc1ccc(Br)cc1S(=O)(=O)Nc1ccc(N2CCOCC2)cc1 | 3 | 54* | 64* | 0.4 | 0.5 | -2
COc1ccc(NS(=O)(=O)c2ccc(S(=O)(=O)N3CCCC3)cc2)cc1Cl | 5 | 97* | 98* | 0 | 0 | -4
Cc1oc(-c2ccccc2F)nc1CS(=O)(=O)CC(=O)N1CCc2ccccc21 | x | 21 | -16 | 1.2 | 0.8 | x
